From the OligoGym collection come the findings set out here.
Note: reference of the scale not given here.

The first experiment has as its target MTX3. The experiment can be described thus: pooled miR-30 sensor sort-seq; sequence = guide strand. Particulars: shRNA.
TATCACATTGACTTTCAAGGGT showed a sensor-assay potency score (higher = more potent) of 0.582.
With TTAATATTTATCTATGTGCTAC, the sensor-assay potency score (higher = more potent) is -0.31.
TTGGCGAAGATTGTCATCCATC returned a sensor-assay potency score (higher = more potent) of -1.1.
As to TAGAAGATTTAGGCACTCCTTG, the sensor-assay potency score (higher = more potent) is -0.542.
Sequence TTATCTATCACATTGACTTTCA displayed a sensor-assay potency score (higher = more potent) of -0.0166.
TAAAGTAATTGTCACTCTCAAC displayed a sensor-assay potency score (higher = more potent) of -1.48.
As to TTTTGGTTTAGAGTCTTCCTTA, the sensor-assay potency score (higher = more potent) was 0.00174.
The same measure, in the same setting: the same measure for TTTAGGAAACCGTACTTTGTAA: -0.773.
With TAATTGTCACTCTCAACCCAGA, the sensor-assay potency score (higher = more potent) was -0.703.
With TTGCTGAGAGTTCATAATCAGC, the sensor-assay potency score (higher = more potent) is -1.72.
Consider TTTGCCTTCACACACTTGGTGT, for which the sensor-assay potency score (higher = more potent) is -0.519.

For the next experiment, the target named is MUC16. The description is as above. Particulars: shRNA.
On to TAGTTGTCGTTGAAACAGCTGA, for which the sensor-assay potency score (higher = more potent) was -0.38.
In turn, TTGACATAGAGACTGTCCCTGT came in with a sensor-assay potency score (higher = more potent) of -0.193.
For TTGACATAGAGACTGTGCCTGT, the sensor-assay potency score (higher = more potent) was -0.153.
With TTGTCTGTGATGTTGAACTTGA, the sensor-assay potency score (higher = more potent) is -0.129.
In turn, TTGTCTTTGAAACCAGTTCTGG came in with a sensor-assay potency score (higher = more potent) of -0.722.
Same read-out and setting: then TTGACATAGAAACTATTGCTTG, with -0.839.
In turn, TTGGACTTTCTGAACTAGCGTG showed a sensor-assay potency score (higher = more potent) of -0.377.
TTTGTCTCTGTTGTTGAGCTGG gave a sensor-assay potency score (higher = more potent) of 0.192.
Turning to TTGACATAGAGACTGTTCCGGT, the sensor-assay potency score (higher = more potent) was -0.323.
The same measure, in the same setting: then TTGACATAGAGACTGTTCCTGT, with -0.0675; and TTCAGTAGTAGCACTAGTGGGC, with 0.151.

A further experiment concerns the target MUC20. The experiment is described as above. The settings on record: shRNA.
On to TTTACTGAAACACAGAACATGT, for which the sensor-assay potency score (higher = more potent) was -0.607.
In turn, TCTGTGGTCGGCCTCGTCCGGG came in with a sensor-assay potency score (higher = more potent) of -1.58.
As for TTCGCTGAGGTTGTGATCTTGG, the sensor-assay potency score (higher = more potent) was 0.418.
TTCATCGTGGTCTTCGCTGAGG: the sensor-assay potency score (higher = more potent) was -0.448.
Still for that read-out and setting: the same measure for TGAAACACAGAACATGTGCCAA: -0.681; for TACTGAAACACAGAACATGTGC: 0.46; for TAACTTGGTGTCTCAACAGAGA: -0.859.
The sequence TTGTGAGTGTCTTTGCCTCTTC displayed a sensor-assay potency score (higher = more potent) of -0.403.
Still for that read-out and setting: the same measure for TTCACCTGCACTCACGTCTGTG: -1; for TTGGTGTCTCAACAGAGAGGGC: -0.842.
TTAATAACCTCGATGTTTGTGA returned a sensor-assay potency score (higher = more potent) of -0.0395.

In another experiment the target is MUC4. The description is as above. The settings on record: shRNA.
Turning to TTTTTACTGACTTCCCTCGTGT, the sensor-assay potency score (higher = more potent) stood at 0.677.
The sequence TTCAGGAAGTCAATGACCGGGC returned a sensor-assay potency score (higher = more potent) of -0.298.
In the case of TTCAGGAAATAGGAGAACCTGG, the sensor-assay potency score (higher = more potent) is -1.36.
As to TAGTCTTGTCTTGATTCCCAGT, the sensor-assay potency score (higher = more potent) was -0.823.
For TTTGTCATCTTTCTAATCCAAG, the sensor-assay potency score (higher = more potent) was -1.23.
Same read-out and setting: then TTGTGAGTAGAAAACAGGGGTG, with -0.53; and TAACTGACACCATCCAAGGTGG, with -0.587.
